Data from PubChem BioAssay (NCI).
About 83,000 compounds went through this panel and 20% of them were active in at least one assay; those are over-represented in the sample as a whole.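 Cells were grown in 96-well plates and exposed to the test compound at a single concentration for 48 hours; results are reported as percent growth, with values below 10 considered active.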 Values without a mark were called inactive. Activity calls are given as the source filed them.

System: HL-60(TB) leukemia
Assay: NCI-60 one-dose screen, 48 h (100 = growth as untreated, 0 = no growth, -100 = all killed)
Details: 10 µM unless noted

SMILES | growth
O=C(O)c1cn(C2CC2)c2cc(N3CCN(C(=O)C[n+]4ccccc4)CC3)c(F)cc2c1=O | 112%
O=C(Nc1ncc(Cc2cccc(C(F)(F)F)c2)s1)C1COc2ccccc2O1 (stereo not drawn) | 98.5%
Cc1ccc(C(CN(C)C)C(=O)c2ccccc2)cc1 (stereo not drawn) | -31.3% (active)
O=C(Nc1ccc(-n2cc(-c3ccncc3)c(-c3ccc(O)c(Cl)c3)n2)cc1)c1cc(Cl)cc(Cl)c1 | 28.1%
O=[N+]([O-])c1cccc(C2CC(c3ccccc3)=Nc3ccccc3S2)c1 (stereo not drawn) | 84.7%
CC(=O)Oc1ccc(Br)cc1C(=O)O | 101%
N#Cc1cnc2cc(OC[C@H](O)CO)c(NC(=O)CC3CSSC3)cc2c1Nc1ccc(OCc2cccc(F)c2)c(Cl)c1 | -83.4% (active)
COc1ccc2[nH]cc(-c3noc(C(=O)c4cn(C)c5ccc(F)cc45)n3)c2c1 | 81.7%
CC/C(=C(/c1ccc(O)cc1)c1ccc(OCCN2CCCCC2)cc1)c1ccc(OC)cc1 | 81.6%
O=c1[nH]ccc2nc(N3CCC(O)CC3)nc(Nc3cccc(C(F)(F)F)c3)c12 | 29.6%
O=C(O)c1cn(C2CC2)c2cc(N3CCN(C(=O)CSc4nnc(-c5ccc(Cl)cc5)n4-c4ccccc4)CC3)c(F)cc2c1=O | 91.1%
O=C(Nc1nc(-c2ccc(Cl)cc2)nc2c1sc(=S)n2-c1ccccc1)C(F)(F)F | 69.2%
COc1ccc(-c2c(N)n[nH]c2-c2cc3c(c(OC)c2OC)OCO3)cc1 | 63.1%
